Experimental data taken from PubChem BioAssay AID2549 (National Center for Advancing Translational Sciences (NCATS), 2010).
Values joined by “and” are separate entries in the source; they are usually repeats but may differ in a detail not shown here. Identical values can stand only once. Among all 240,000 compounds or so, about 1,300 (0.54%) were called active. About 1% were inconclusive and are not listed. Calls follow the shape of the dose curve; as a rule, active = well fitted inhibition curve with a large enough effect; inconclusive = small, poorly fitted or top-dose-only effect; inactive = flat fitted curve, though single readings scatter. What follows is part of a selection rich in actives, with near analogues and random picks from the rest. A call without a number means that no potency is given here. Some compounds were tested as several samples or in several runs, with calls that do not always agree. Where a SMILES comes first, the peptide text is derived from it. Bridges are numbered along the chain shown (N, C = ends).

What follows are molecules tested against ATP-dependent DNA helicase Q1 (Homo sapiens) (UniProt P46063) (assay: qHTS Assay for Inhibitors of RecQ-Like Dna Helicase 1 (RECQ1)). Details: RECQ1 DNA unwinding, red fluorescence kinetic read; series mostly up to 57.3 µM.
ATP-dependent DNA helicase Q1 (Homo sapiens), sequence (P46063 whole entry, looked up): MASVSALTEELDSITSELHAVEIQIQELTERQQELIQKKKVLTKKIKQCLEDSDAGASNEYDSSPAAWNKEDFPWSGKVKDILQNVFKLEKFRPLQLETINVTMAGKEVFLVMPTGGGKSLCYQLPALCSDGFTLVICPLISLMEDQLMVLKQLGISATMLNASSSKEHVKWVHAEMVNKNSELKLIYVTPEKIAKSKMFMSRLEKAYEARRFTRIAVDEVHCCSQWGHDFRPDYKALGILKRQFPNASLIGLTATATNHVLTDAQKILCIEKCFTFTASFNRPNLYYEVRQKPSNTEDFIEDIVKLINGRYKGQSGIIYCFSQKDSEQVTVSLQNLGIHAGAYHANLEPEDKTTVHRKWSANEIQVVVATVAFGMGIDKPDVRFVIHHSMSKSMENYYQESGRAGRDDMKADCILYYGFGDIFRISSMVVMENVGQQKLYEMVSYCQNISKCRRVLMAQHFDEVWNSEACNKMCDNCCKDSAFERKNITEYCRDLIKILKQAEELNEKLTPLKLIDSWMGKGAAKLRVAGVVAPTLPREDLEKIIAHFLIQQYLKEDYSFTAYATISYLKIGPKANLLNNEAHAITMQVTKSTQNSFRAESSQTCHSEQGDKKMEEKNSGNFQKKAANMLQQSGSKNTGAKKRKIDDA
Method in brief: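 RECQ1T1 50 nM; forked duplex (20 bp + 30-nt ss tails) 200 nM, ATP 2 mM final; pH 8.0, 2 mM MgCl2, 2.5 ug/ml poly(dI-dC); 15 min compound preincubation; discontinuous kinetic read over 2 h at RT.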
Also: nearly all actives have a fitted effect of over 30% in size.
Potency is read from the fitted curve at half-maximal effect.

| Structure (SMILES) | Potency |
| --- | --- |
| CCOC(=O)CC1C(=O)NCCN1c1nc2c(C)cccn2c(=O)c1/C=C1\SC(=S)N(C(C)CC)C1=O (stereo unspecified) | 35.5 µM (active) |
| C/C=C\C=C\C(=O)N1CC2(CC(c3cccc(NC(=O)/C(C)=C\C)c3)=NO2)C[C@H]1C(N)=O (stereo partly specified) | 20 µM (active) |
| Cc1cccc(C2c3[nH]c4ccccc4c3CCN2C(=O)c2cc(-c3cccn3C)n[nH]2)n1 (stereo unspecified) | inactive |
| Oc1ccc(N=Cc2sc3ccccc3c2Cl)cc1 | 8.91 µM (active) |
| CCOc1ccc(/C=C2\SC(=S)N(NC(=O)c3ccncc3)C2=O)cc1OC | inactive |
| CCN(CC)/[N+]([O-])=N/Oc1cc(O/[N+]([O-])=N/N2CCCC2CO)c([N+](=O)[O-])cc1[N+](=O)[O-] (stereo unspecified) | inactive |
| COc1ccc(CN2CCC(=O)c3ccccc3S2(=O)=O)cc1 | inactive |
| CCCN1CCC(=O)N(C(CSc2ccc(OC)cc2)Cc2ccccc2)CC1 (stereo unspecified) | inactive |
| COC(=O)c1ccc(C(NC(=O)OCc2ccccc2)/C(F)=C/[C@@H](C)C(=O)O)cc1 (stereo partly specified) | inactive |
| C=CCOC(=O)C(=C)C | inactive |
| COc1ccc(C2CC(O)(c3ccccc3)Oc3cc(C)cc(C)c32)cc1 (stereo unspecified) | inactive |
| COc1ccc2c(=O)cc(-c3ccccc3)oc2c1O | inactive |
| Cc1ccc(CNC(=O)C2(C(F)(F)F)C/C(=C\CCO)CCCO2)o1 (stereo unspecified) | inactive |
| Cc1ccc(SCC(CC(C)C)N2CCN(CCc3ccccc3)CCC2=O)cc1 (stereo unspecified) | inactive |
| O=c1nc2s/c(=C\c3ccco3)c(=O)n2nc1Cc1ccccc1 | 5.01 µM (active) |
| NC(=O)C1=C[C@@H](c2csc3ccccc23)C[C@@H](OCc2ccc(CO)cc2)O1 | inactive |
| COc1cc(OC)c2c(c1C(CCN1CCCCC1)c1ccc(N(C)C)cc1)OC(=O)CC2c1ccc(N(C)C)cc1 (stereo unspecified) | inactive |
| OCCC(O)CO (stereo unspecified) | inactive |
| CC(C)(C)c1cc(C(=O)N/N=C/c2ccc([N+](=O)[O-])s2)n[nH]1 | inactive |
| CCOc1ccc(NC(=O)CCC(=O)N/N=C/c2ccc([N+](=O)[O-])s2)cc1 | inactive |
| CCN=C1SC(CC(=O)Nc2ccc(C)cc2)C(=O)N1CC (stereo unspecified) | inactive |
| COCCNC(=O)Nc1ccc2nc(-c3ccco3)c(-c3ccco3)nc2c1 | 8.91 µM (active) |
| COc1c(O)cc2oc(-c3ccc(O)c(O)c3)cc(=O)c2c1O | 11.2 µM (active) and 8.91 µM (active) |
| O=C1c2ccccc2C(=O)N1CCCc1nc(-c2ccccc2)no1 | inactive |

| Structure (SMILES) | Potency |
| --- | --- |
| Brc1ccc(CSc2ccc(-c3ccco3)nn2)cc1 | inactive |
| COc1cc(C(=O)NCc2nnc(SCC(=O)Nc3nc4ccc(C)cc4s3)o2)cc(OC)c1OC | 39.8 µM (active) |
| COC(=O)c1ccc(S(=O)(=O)N2CCC(c3nc4ccccc4o3)CC2)cc1 | inactive |
| S=C(NCCc1ccccc1)N1CCn2cccc2C1c1ccncc1 (stereo unspecified) | inactive |
| CC(=O)OC1C([N+]2(C)CCCCC2)C[C@H]2C3CC[C@H]4C[C@H](OC(C)=O)C([N+]5(C)CCCCC5)CC4(C)C3CCC12C (stereo partly specified) | inactive |
| CCC(C)[C@@H](N)C(=O)O (stereo partly specified) | inactive |
| CC(C)c1cnc(NC(=O)Cc2ccccc2)s1 | inactive |
| OC(CCl)CCl | inactive |
| Cc1cs/c(=N\N=C\c2ccc(O)cc2)n1Cc1ccco1 | inactive |
| O=C1OCCN1C(=O)[C@H]1[C@H](c2ccc(F)cc2)C(c2ccccc2)=NN1c1ccc(Br)cc1 | inactive |
| c1ccc(CSc2nnc(-c3ccco3)c(-c3ccco3)n2)cc1 | 11.2 µM (active) |
| CC(O)[C@@H](N)C(=O)O (stereo partly specified) | inactive |
| C[C@@H](O)[C@@H]1NC(=O)[C@H](CCCCN)NC(=O)[C@H](Cc2c[nH]c3ccccc23)NC(=O)[C@H](Cc2ccccc2)NC(=O)[C@H](Cc2ccccc2)NC(=O)[C@H](CC(N)=O)NC(=O)[C@H](CCCCN)NC(=O)[C@@H](NC(=O)[C@@H]2CCCN2)CSSC[C@@H](C(=O)N[C@@H](CCCCN)C(=O)O)NC(=O)[C@H](CO)NC(=O)[C@H](CO)NC(=O)[C@H](Cc2ccccc2)NC1=O (H-PCKNFFWKTFSSCK-OH; disulfide 2-13) | inactive |
| Cc1ccc(NC(=O)CC2S/C(=N/N=C3\CCCc4ccccc43)NC2=O)cc1 (stereo unspecified) | 25.1 µM (active) |
| O=C(NCC1CC1)C1(C(F)(F)F)C/C(=C\CCO)CCCO1 (stereo unspecified) | inactive |
| Cc1cc(/C=N/NC(=O)c2cccnc2)c(C)n1CC(C)C | inactive |
| COc1cc(OC)c2c(C)cc(=O)oc2c1C(CCN1CCCCC1)c1ccc(N(C)C)cc1 (stereo unspecified) | inactive |
| Oc1ccc(N=Cc2c(O)ccc3ccccc23)cc1 | inactive |
| COc1ccc(Br)cc1C1C2C=CCC(C)C2C(=O)N1Cc1ccccc1 (stereo unspecified) | inactive |
| COc1ccccc1NC(=S)N1CCN(C(c2ccccc2)c2ccccc2)CC1 | inactive |
| CN(C)c1ccc(-n2cccc2/C=C2/SC(=Nc3ccc(F)cc3)NC2=O)cc1 | inactive |
| COC(OC)c1ccnc(SCc2ccccc2Cl)n1 | inactive |
| Cc1noc(C)c1-c1ccc2ncnc(NC(C)c3ccco3)c2c1 (stereo unspecified) | inactive |
| COc1ccc(C[C@H](C(=O)O)N2C(=O)c3ccc(C(=O)O)cc3C2=O)cc1 | inactive |

| Structure (SMILES) | Potency |
| --- | --- |
| CC(C)C(NS(=O)(=O)c1ccc(-c2ccc(Br)cc2)cc1)C(=O)O (stereo unspecified) | inactive |
| Cc1nc2ccc(C(=O)N3CCN(c4ccccc4)CC3)cc2s1 | inactive |
| O=[N+]([O-])c1ccc(N2CCSCC2)cc1O | inactive |
| O=C1OCCN1C(=O)[C@H]1[C@H](c2ccc(Cl)cc2)C(c2cccc(Cl)c2)=NN1c1ccc(Br)cc1 | 25.1 µM (active) |
| Nc1nc2c(ncn2[C@@H]2O[C@H](COP(=O)(O)OP(=O)(O)OP(=O)(O)O)[C@@H](O)C2O)c(=O)[nH]1 (stereo partly specified) | inactive |
| COc1ccc(NC(=O)Cn2c(=O)n(Cc3ccco3)c(=O)c3ccccc32)cc1 | inactive |
| O=C(Nc1nnc(SCc2ccccc2)s1)c1ccco1 | inactive |
| C=C1CCN(C(CC(C)C)C(=O)N2CCOCC2)S(=O)(=O)c2ccccc21 (stereo unspecified) | inactive |
| Cc1cc(=O)[nH]c(=S)[nH]1 | inactive |
| CCCC(=O)Nc1c(O)c2ccccc2[nH]c1=O | inactive |
| COc1ccc(Cl)cc1NC(=O)Cn1nc(-c2ccc(C)cc2)n(C)c1=S | inactive |
| CC(C)=CCN1CCC2(CCc3ccccc32)CC1 | inactive |
| Clc1ccccc1CSc1nnc(-c2ccco2)c(-c2ccco2)n1 | 35.5 µM (active) |
| O=c1c(O)c(Br)ccc2c(Br)c(O)c(O)c(O)c12 | 3.16 µM (active) |
| C=CCCN(C(Cc1ccccc1)C(=O)OC)S(=O)(=O)c1cc(Br)ccc1Br (stereo unspecified) | inactive |
| CC(=O)OCC(NC(=O)C(Cc1ccccc1)NC(=O)OC(C)(C)C)C1OC(n2ccc(=O)[nH]c2=O)C(OC(C)=O)C1OC(C)=O (stereo unspecified) | inactive |
| COc1ccc(CCNC(=O)CSc2nnc(CNC(=O)c3cccs3)o2)cc1OC | inactive |
| O=[N+]([O-])c1ccc(C=Nc2ccc(Cl)cc2Cl)s1 | 25.1 µM (active) |
| Cc1ccc(C)c(CSc2nc(-c3ccco3)nc3c2c(=O)n(C)c(=O)n3C)c1 | inactive |
| C/C(=N\NC(=S)NCc1ccccc1)c1ccc(Cl)cc1 | 31.6 µM (active) |
| CCc1ccc2nc3sc(C(=O)Nc4nnc(CC)s4)c(N)c3cc2c1 | 31.6 µM (active) |
| C=C1CCN(C(CC(C)C)C(=O)NCc2cc(OC)c(OC)c(OC)c2)S(=O)(=O)c2ccccc21 (stereo unspecified) | inactive |
| O=[N+]([O-])c1cc(S(=O)(=O)Nc2cccc(Cl)c2)ccc1N=Nc1c(O)[nH]c2ccccc12 | inactive |
| CC(Cc1ccccc1)C(=O)N(C)Cc1ccccc1 (stereo unspecified) | inactive |

| Structure (SMILES) | Potency |
| --- | --- |
| O=C1C2C(c3ccccc3)CC=CC2C(c2ccoc2)N1Cc1ccccc1 (stereo unspecified) | inactive |
| Nc1nc(SCc2ccccc2Cl)n[nH]1 | inactive |
| O=C(O)c1ccc(/C=N/NC(=S)NCc2ccccc2)cc1 | inactive |
| Cc1ccccc1-c1nnc(SCC(=O)NCc2ccc3c(c2)OCO3)n1C | inactive |
| COc1ccc(CCCOC(Cn2ccnc2)c2ccc(OC)cc2)cc1 (stereo unspecified) | inactive |
| Cc1ccc(S(=O)(=O)Oc2ccc(/C=N/NC(=O)c3c(Cl)cnn3C)cc2)cc1 | inactive |
| CCS(=O)(=O)C1=NSC2=NC(=O)/C(=C\c3cc(C)n(-c4cccc(OC)c4)c3C)C(=N)N21 | inactive |
| COc1cc(C(F)(F)F)c(C(=O)N(C)c2ccc(Cl)cc2)cn1 | inactive |
| Cc1cccc(N=C2NC(=O)/C(=C/c3cn(C)c4ccccc34)S2)c1 | inactive |
| NC(=O)c1sc(-c2ccsc2)cc1N | inactive |
| COc1ccc(CNC(=O)C(Cc2ccccc2)n2cccc2)cc1 (stereo unspecified) | inactive |
| Nc1ccc2nc3c(=O)[nH]c(=S)[nH]c3nc2c1 | 7.94 µM (active) |
| Cc1cccc(-n2nc3c(c2NC(=O)c2ccc(Br)o2)CSC3)c1C | 35.5 µM (active) |
| CCCOc1ccc(NC(=O)CC2C(=O)N(C)C(=S)N2Cc2ccc3c(c2)OCO3)cc1 (stereo unspecified) | inactive |
| CC(=O)Nc1ccc(/C=N/NC(=O)c2cccs2)cc1 | inactive |
| CCOC(=O)C1=NO[C@@]2(C=C(Br)C(=O)[C@H]3O[C@H]32)C1 | 28.2 µM (active) |
| COc1ccc(OCC(=O)Nc2nnc(-c3ccco3)s2)cc1 | 31.6 µM (active) |
| O=C(COC(=O)CCC(=O)c1cccs1)NCc1ccco1 | 7.94 µM (active) |
| Cc1cc(C)c(OCC(=O)N/N=C/c2ccco2)c(C)c1 | inactive |
| Cc1ccc(OCC(=O)Nc2nnc(-c3ccco3)s2)cc1 | inactive |
| CCCCCCOC(=O)NCC(O)c1ccccc1 (stereo unspecified) | inactive |
| N#C/C(=C\c1ccc(O)c(O)c1)C(=O)NCc1ccccc1 | inactive and 31.6 µM (active) |
| O=C1OCCN1C(=O)[C@H]1[C@H](c2ccccc2)C(c2ccc(F)cc2)=NN1c1ccccc1 | inactive |
| O=C1c2cccc(OCC(=O)N3N=C(c4cccs4)CC3c3ccc(F)cc3)c2CCN1Cc1ccccc1 (stereo unspecified) | inactive |
